# Reference: the OligoGym collection
# Molecular target: BEST2
# Test: pooled miR-30 sensor sort-seq; sequence = guide strand
# Conditions: shRNA
row,Sequence,sensor-assay potency score (higher = more potent)
1,TAGCGCATGAGTGTGCGCCGGT,-0.558
2,TGGAACTGCATGTCTTCTTTGG,-0.925
3,TTAAGGGCGCTGTTGTCGCGGA,-1.06

# Molecular target: BIRC8
# Test: as above
# Conditions: shRNA
row,Sequence,sensor-assay potency score (higher = more potent)
1,TTCTTTTAGTTAGTGATGGTGT,0.0164
2,TTTCTGTAGTGTCTTTCTGAGC,-1.49
3,TTGAAATCAATAACCGCGCTGC,1.02
4,TTGTTAACGGAGTACATCCATG,-1.22
5,TCTTCTAGCAGATATTTGCAAC,-1.19
6,TTGCTTGAAATCAATAACCGCG,0.0701
7,TTTACAAAGCTTCTCCTCTTGC,-0.189
8,TGCAACAAGAACCTCAAGCGTT,-0.815
9,TCGTATAGCTTCTTGTAGCATA,-0.43
10,TTTCTTGGTAGTTTGTACCAGA,-0.312
11,TAGTTTGTACCAGAGCTCCCTC,-0.717
12,TAGATCTGCAACAAGAACCTCA,0.199

# Molecular target: BMPR1B
# Test: as above
# Conditions: shRNA
row,Sequence,sensor-assay potency score (higher = more potent)
1,TTGATCTTCTTTGATGAGGAAT,-1.13
2,TCTGTCTCTCTGAACCAGCTGG,-0.359
3,TCGTGAAACAATATCCGTCTGT,-0.0353
4,TATTGTTGACTGAGTCTTCTGG,0.00108
5,TAGGTCATGATAAGGAAGCTGG,-0.2
6,TTCTGTTCAAGCTCTCGTCCAA,-0.142
7,TTGTTGACTGAGTCTTCTGGAC,-0.721
8,TTTTACTTTTCAGATCTCGATG,-0.74
9,TCTGTGATTAGGTACAACTGGG,0.0109
10,TCATCGTGAAACAATATCCGTC,-0.268
11,TGATATATTTCTGTCTCTCTGA,0.214
12,TTCACCATCTGAATCTGCTTAG,-0.315
13,TATTACATTCGTTCCTTTCTGT,0.878
14,TTTCACCATCTGAATCTGCTTA,-0.0649
15,TAGGTCTTTATTACATTCGTTC,-0.881
16,TCATCCTCTTCTATCATCGTGA,0.152
17,TTGATGCACACAATCTCCCTCA,-0.279
18,TTGAGTACTAAAGATTTCTGTG,0.176
19,TTACATTCGTTCCTTTCTGTGC,-0.864
20,ATTTCTGTCTCTCTGAACCAGC,-0.623
21,TATTCTTCCACTATACCTCCTG,0.554

# Molecular target: BOLA1
# Test: as above
# Conditions: shRNA
row,Sequence,sensor-assay potency score (higher = more potent)
1,TTCTTGTTCCCACCCAGGCATG,-1.63
2,TGCGAAGCTCTAGCACCTCGGG,-1.19
3,TAGGGGGCTCAGTCCCTCGAAA,-1.29
4,TCTCGTTGCGAAGCTCTAGCAC,-0.674
